# Data as given in PubChem BioAssay.
# Activity calls are given as the source filed them.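 How the source made its calls, unless noted: active means inhibition above the screen-wide mean plus 3 SD, about 51%; inactive means the rest.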
# Columns and labels:
# [1] = AGP1-GFP expression modulators, hit retest, confirmation, cell-based, flow cytometry, S. cerevisiae, cherry picks (AID 2273;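 active means GFP response above 150% of the DMSO level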;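 further: median GFP channel fluorescence over the whole cell population gate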); conditions: S. cerevisiae AGP1-GFP strain, 3 h, at 10 µM
# [2] = target: Integrin beta-1 (Homo sapiens) + Integrin alpha-4 (Homo sapiens) (UniProt P13612+P05556); assay: inhibition of HUTS-21 binding to VLA-4, pilot screen, VLA-4 allosteric modulator project, U937 cells, HUTS-21 mAb, flow cytometry, validation set (AID 2674;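 active means inhibition above 50%, about 3 SD of the validation set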;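 further: antibody binding induced by the VLA-4 ligand LDV present at three times its Kd; 0% = LDV ligand with antibody and no compound and 100% = antibody without LDV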); conditions: HUTS-21 LIBS mAb binding, at 6.7 µM, stronger effect = higher value, binding induced by LDV ligand
# [3] = superoxide lowering in aged yeast cells, pilot screen, validation compound set (AID 2706;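 active means superoxide response below 65% of plate, a cut near 3 SD across the whole screen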;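 further: yeast exposed to compound for one week at 30 degrees C before staining; 100% = mean of all compound wells on the same plate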); conditions: S. cerevisiae aging, superoxide DHE fluorescence; at 10 µM; stronger effect = lower value
# [4] = target: Beta-adrenergic receptor kinase 1 (Homo sapiens) (UniProt P25098); assay: GRK2 binders displacing RNA aptamer, biochemical, validation, human GRK2, bead flow cytometry (AID 488806;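 active means aptamer binding inhibition above 30%, about 3 SD of noise from non-fluorescent compounds; inactive means inhibition at or below 30%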); conditions: bead-bound GRK2, FAM-aptamer displacement, at 10 µM, stronger effect = higher value
# [5] = target: Beta-2 adrenergic receptor (Homo sapiens) (UniProt P07550); assay: beta2AR agonists driving receptor internalization, pilot screen, cell-based, FAP fluorogen, flow cytometry, validation set (AID 504459;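 active means percent response above 42, roughly 3 SD of non-fluorescent test compounds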;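 further: agonist-driven loss of surface beta2AR via internalization measured by FAP dye flow cytometry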); conditions: Am2.2-beta2AR cells, FAP surface receptor flow cytometry; at 10 µM; stronger effect = higher value
# [6] = target: AP-2 complex subunit beta (Homo sapiens) (UniProt P63010); assay: inhibitors of arrestin peptide binding to AP2, pilot screen, biochemical, validation set, GST-AP2 beads, flow cytometry (AID 504541;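 active means inhibition above 54%, about 3 SD of non-fluorescent compounds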;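 further: AP2 carries R879A mutation and is captured from E. coli lysate; bead-bound FITC arrestin peptide fluorescence measuring arrestin peptide binding to AP2; 0% = DMSO wells and 100% = excess unlabeled arrestin peptide control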); conditions: FITC arrestin peptide, at 10 µM, stronger effect = higher value, AP2 beta2 appendage fragment, R879A mutant
# [7] = yeast V-ATPase proton transport modulators, S. cerevisiae, pHLuorin, HTS validation (AID 504600; in the data active means response above about 15%;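 further: plate controls were DMSO for no effect and reference compound for full effect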); conditions: S. cerevisiae pHLuorin cytosolic pH, at 10 µM, stronger effect = higher value
# [8] = test system: anti-desmoglein-3 scFv antibody binding to human DSG3; assay: inhibitors of anti-DSG3 scFv binding to DSG3, pilot screen, biochemical, validation compound set, bead-based, flow cytometry (AID 588368;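 active means binding below the plate cutoff, the plate median minus 3 SD, with a reading above zero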;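 further: signal is the median channel fluorescence of bead-bound GFP antibody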); conditions: Protein G beads, DSG3-Fc, scFv-GFP binding, at 10 µM, stronger effect = lower value
# [9] = inhibitors of fungal efflux pumps CDR1, CDR2, MDR1, pilot screen, validation compound set, multiplex, phenotypic (AID 588506;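 active means efflux inhibition above 0.42, the validation set average plus 4 SD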;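 further: Nile Red retained in cells so higher fluorescence means more efflux inhibition; 0 = negative control wells and 1 = enniatin B 25 µM full block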); conditions: S. cerevisiae pump-expressing triplex, Nile Red efflux flow cytometry; at 10 µM; stronger effect = higher value; the pumps come from Candida albicans
# [10] = target: ATP-binding cassette sub-family B member 6 (Homo sapiens) (UniProt Q9NP58); assay: ABCB6 transporter inhibitors, pilot screen, K562-ABCB6 cells, flow cytometry, validation set (AID 588550); conditions: K562-ABCB6 porphyrin accumulation, 1 h, at 10 µM, stronger effect = higher value;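 further: 0% = DMSO wells and 100% = benzethonium chloride 70 µM positive control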
# [11] = promoters of myeloid differentiation in arrested cells, primary screen, cell-based, GFP/MAC1 double positive, flow cytometry, validation set (AID 588685;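 active means differentiation response of at least 50%, scaled between solvent and reference control, from cells with both markers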;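 further: compound exposure lasts four days before antibody staining and flow analysis; 0% = DMSO wells and 100% = 5 µM fulvestrant positive control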); conditions: ER-HoxA9 marrow cells, stronger effect = higher value, normalized: vehicle 0, fulvestrant 100
# Beta-adrenergic receptor kinase 1 (Homo sapiens), sequence (P25098 whole entry, looked up): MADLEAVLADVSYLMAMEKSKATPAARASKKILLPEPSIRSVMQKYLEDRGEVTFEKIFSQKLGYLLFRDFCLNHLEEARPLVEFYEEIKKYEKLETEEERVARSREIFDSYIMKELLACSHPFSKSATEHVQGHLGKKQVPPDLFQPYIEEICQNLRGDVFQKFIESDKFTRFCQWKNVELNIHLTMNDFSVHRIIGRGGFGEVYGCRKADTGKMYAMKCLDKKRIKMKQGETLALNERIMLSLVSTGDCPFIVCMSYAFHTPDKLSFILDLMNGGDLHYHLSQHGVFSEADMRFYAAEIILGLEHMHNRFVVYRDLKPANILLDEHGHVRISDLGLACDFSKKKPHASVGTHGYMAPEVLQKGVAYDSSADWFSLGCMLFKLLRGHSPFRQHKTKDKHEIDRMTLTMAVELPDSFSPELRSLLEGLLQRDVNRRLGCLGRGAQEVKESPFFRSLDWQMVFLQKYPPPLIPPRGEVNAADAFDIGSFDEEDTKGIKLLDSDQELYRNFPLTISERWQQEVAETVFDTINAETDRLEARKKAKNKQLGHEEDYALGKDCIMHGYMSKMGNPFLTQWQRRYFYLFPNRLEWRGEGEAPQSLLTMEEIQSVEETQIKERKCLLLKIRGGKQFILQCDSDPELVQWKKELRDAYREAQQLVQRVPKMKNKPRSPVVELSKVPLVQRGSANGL
# ATP-binding cassette sub-family B member 6 (Homo sapiens), sequence (Q9NP58 whole entry, looked up): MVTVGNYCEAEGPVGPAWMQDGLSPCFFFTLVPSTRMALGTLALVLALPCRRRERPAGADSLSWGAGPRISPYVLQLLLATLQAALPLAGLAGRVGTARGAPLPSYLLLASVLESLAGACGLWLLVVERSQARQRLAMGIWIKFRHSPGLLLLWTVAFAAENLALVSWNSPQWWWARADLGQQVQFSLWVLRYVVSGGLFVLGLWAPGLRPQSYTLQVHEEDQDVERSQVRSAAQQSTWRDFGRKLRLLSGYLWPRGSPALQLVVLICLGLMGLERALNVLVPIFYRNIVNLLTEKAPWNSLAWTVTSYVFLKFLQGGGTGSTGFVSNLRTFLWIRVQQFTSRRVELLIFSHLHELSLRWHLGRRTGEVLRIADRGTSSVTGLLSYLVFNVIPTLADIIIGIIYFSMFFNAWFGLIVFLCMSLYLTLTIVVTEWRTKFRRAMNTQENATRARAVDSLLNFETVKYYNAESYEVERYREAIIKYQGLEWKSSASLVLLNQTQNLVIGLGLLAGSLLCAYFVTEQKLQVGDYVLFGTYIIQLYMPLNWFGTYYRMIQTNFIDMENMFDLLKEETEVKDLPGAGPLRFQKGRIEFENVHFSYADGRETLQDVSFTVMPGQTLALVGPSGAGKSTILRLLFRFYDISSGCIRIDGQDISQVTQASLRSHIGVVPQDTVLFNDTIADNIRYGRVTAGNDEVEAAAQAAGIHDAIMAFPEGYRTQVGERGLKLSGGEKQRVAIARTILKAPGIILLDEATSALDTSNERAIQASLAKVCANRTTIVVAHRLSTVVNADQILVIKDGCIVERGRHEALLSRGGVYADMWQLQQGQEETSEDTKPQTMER
# Integrin beta-1 (Homo sapiens) + Integrin alpha-4 (Homo sapiens), sequence (P05556 whole entry, looked up): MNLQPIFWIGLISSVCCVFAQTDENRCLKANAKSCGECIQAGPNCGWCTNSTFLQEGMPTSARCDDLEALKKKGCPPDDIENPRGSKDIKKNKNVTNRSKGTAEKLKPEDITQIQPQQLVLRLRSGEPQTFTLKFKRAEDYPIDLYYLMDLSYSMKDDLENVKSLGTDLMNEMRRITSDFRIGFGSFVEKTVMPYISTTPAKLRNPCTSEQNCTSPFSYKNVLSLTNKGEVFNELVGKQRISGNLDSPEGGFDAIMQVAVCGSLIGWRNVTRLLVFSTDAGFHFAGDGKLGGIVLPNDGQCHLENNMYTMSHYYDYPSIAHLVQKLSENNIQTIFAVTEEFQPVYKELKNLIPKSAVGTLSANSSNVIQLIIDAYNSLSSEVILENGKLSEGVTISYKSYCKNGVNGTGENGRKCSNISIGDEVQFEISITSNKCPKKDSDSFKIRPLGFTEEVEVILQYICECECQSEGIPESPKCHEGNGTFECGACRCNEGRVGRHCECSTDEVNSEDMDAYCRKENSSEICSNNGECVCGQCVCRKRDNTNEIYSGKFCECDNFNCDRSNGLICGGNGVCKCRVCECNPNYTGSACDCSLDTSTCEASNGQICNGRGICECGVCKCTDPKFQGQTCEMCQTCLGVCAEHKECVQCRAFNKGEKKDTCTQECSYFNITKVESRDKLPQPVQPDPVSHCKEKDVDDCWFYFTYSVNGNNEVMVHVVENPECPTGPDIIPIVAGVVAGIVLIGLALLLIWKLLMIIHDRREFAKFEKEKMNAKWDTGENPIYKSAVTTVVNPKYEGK
# Integrin beta-1 (Homo sapiens) + Integrin alpha-4 (Homo sapiens), sequence (P13612 whole entry, looked up): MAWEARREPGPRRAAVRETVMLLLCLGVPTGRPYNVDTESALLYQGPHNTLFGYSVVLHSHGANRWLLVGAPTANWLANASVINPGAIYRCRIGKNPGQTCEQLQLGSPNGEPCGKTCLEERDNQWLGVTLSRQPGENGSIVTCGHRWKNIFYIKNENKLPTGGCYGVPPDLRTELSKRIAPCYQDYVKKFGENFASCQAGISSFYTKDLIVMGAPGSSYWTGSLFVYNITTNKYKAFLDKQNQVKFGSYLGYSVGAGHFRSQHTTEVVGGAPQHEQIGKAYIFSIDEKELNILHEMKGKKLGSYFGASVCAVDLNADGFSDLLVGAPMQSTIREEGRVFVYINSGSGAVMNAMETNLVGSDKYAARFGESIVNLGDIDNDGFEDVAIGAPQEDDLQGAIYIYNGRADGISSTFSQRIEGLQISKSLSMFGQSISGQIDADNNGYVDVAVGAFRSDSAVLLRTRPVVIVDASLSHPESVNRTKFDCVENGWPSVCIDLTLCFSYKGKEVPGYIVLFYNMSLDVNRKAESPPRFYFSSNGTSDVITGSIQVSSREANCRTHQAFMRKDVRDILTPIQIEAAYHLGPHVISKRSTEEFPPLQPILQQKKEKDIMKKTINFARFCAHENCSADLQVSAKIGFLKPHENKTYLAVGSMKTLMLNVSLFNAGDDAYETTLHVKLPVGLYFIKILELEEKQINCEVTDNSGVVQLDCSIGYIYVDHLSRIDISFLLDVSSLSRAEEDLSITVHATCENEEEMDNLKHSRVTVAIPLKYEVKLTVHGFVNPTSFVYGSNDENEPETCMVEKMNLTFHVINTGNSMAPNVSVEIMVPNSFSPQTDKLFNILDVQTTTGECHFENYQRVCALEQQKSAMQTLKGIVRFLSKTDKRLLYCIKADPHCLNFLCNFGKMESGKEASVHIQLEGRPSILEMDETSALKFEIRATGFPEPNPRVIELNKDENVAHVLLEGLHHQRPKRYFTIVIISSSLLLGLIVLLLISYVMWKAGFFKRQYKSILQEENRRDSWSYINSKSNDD
# AP-2 complex subunit beta (Homo sapiens), sequence (P63010 whole entry, looked up, the tested form may be a part, one chain of several): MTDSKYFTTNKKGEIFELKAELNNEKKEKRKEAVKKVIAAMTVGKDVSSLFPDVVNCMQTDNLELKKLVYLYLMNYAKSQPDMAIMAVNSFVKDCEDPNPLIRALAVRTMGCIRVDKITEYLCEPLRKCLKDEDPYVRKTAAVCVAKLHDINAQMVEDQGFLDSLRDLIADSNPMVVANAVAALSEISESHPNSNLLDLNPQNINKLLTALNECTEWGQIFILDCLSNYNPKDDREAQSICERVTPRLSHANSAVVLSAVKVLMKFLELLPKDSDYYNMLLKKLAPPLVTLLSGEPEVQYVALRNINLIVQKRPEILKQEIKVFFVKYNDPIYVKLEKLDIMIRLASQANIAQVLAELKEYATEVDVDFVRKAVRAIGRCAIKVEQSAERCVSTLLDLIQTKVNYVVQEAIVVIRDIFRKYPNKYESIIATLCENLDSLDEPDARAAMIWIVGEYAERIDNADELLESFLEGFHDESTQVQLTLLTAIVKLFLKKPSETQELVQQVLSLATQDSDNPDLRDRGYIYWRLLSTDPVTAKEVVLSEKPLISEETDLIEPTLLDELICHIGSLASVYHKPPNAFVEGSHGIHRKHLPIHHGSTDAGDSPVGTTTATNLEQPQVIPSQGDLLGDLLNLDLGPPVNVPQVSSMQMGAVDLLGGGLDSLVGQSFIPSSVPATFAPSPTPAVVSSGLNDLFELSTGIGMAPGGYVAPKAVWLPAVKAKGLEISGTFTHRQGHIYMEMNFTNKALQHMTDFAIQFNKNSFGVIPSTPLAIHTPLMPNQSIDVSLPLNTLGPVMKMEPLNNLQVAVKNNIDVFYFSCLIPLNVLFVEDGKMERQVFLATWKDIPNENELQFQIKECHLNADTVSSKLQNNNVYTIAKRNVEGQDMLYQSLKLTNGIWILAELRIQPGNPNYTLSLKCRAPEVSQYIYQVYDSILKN
# Beta-2 adrenergic receptor (Homo sapiens), sequence (P07550 whole entry, looked up): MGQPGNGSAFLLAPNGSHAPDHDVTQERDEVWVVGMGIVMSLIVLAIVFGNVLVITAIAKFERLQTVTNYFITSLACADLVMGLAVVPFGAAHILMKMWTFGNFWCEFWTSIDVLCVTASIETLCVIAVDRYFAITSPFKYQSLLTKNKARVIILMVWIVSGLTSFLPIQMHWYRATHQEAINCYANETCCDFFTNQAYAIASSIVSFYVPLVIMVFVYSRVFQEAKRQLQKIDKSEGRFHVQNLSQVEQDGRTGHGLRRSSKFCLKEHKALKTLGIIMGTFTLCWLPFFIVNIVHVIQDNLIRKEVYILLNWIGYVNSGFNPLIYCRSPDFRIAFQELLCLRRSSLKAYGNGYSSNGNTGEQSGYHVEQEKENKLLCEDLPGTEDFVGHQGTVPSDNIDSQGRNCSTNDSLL
SMILES,"GFP response, % of DMSO [1]",inhibition [2],superoxide response (% of plate) [3],aptamer binding inhibition [4],response [5],inhibition [6],response [7],binding (% of control) [8],efflux inhibition (fraction of control) [9],inhibition [10],differentiation response [11]
CCCCCCCC(=O)OCC(=O)[C@@]1(O)CC[C@H]2[C@@H]3CCC4=CC(=O)CC[C@]4(C)[C@H]3[C@@H](O)C[C@@]21C,101% (inactive),11% (inactive),108% (inactive),4% (inactive),0.19% (inactive),-9.35% (inactive),10.5% (inactive),97.1% (inactive),0.74 (active),14% (inactive),5.13% (inactive)
COc1ccc(-c2noc(-c3ccccc3-c3ccccc3)n2)cc1,101% (inactive),-15.8% (inactive),94.3% (inactive),8% (inactive),3.77% (inactive),19.4% (inactive),-3.56% (inactive),100% (inactive),0.19 (inactive),6% (inactive),-1.64% (inactive)
O=C(NCCN1CCN(c2ccccc2)CC1)c1cccc(Br)c1,100% (inactive),17.1% (inactive),104% (inactive),0% (inactive),-3.55% (inactive),13.8% (inactive),-7.18% (inactive),103% (inactive),0.05 (inactive),6% (inactive),11.5% (inactive)
Cc1ccc(OCCCCn2ccnc2C)c(C)c1,101% (inactive),30.4% (inactive),98.5% (inactive),3% (inactive),-16% (inactive),-1.94% (inactive),3.03% (inactive),106% (inactive),-0.13 (inactive),10% (inactive),5.85% (inactive)
COc1ccc(C2=CC(=O)C=CC2=O)cc1,100% (inactive),4.84% (inactive),80.4% (inactive),1% (inactive),64.2% (active),64.5% (active),62.2% (active),88.8% (inactive),-0.04 (inactive),-2% (inactive),-0.06% (inactive)
CC(=O)Nc1ccccc1O,98.7% (inactive),6.46% (inactive),87.6% (inactive),6% (inactive),2.64% (inactive),0.05% (inactive),0.98% (inactive),101% (inactive),-0.28 (inactive),8% (inactive),3.28% (inactive)
O=C1ON=C(c2ccc(Cl)cc2)/C1=C/c1ccc(O)cc1,95.4% (inactive),14.6% (inactive),93.4% (inactive),4% (inactive),33.5% (inactive),-8.88% (inactive),-1.63% (inactive),101% (inactive),-0.06 (inactive),2% (inactive),-8.8% (inactive)
NS(=O)(=O)c1cc2c(cc1C(F)(F)F)NC(Cc1ccccc1)NS2(=O)=O (configuration not stated),101% (inactive),7.43% (inactive),85% (inactive),7% (inactive),1.02% (inactive),21.3% (inactive),-2.03% (inactive),97.4% (inactive),0.05 (inactive),6% (inactive),-0.82% (inactive)
O=C(/C=C/c1ccccc1)c1ccccc1,99.7% (inactive),2.58% (inactive),92.2% (inactive),4% (inactive),5.66% (inactive),-4.66% (inactive),-0.45% (inactive),107% (inactive),-0.31 (inactive),14% (inactive),9.83% (inactive)
N#C/C(C(N)=O)=c1/ccc2c(c1)N1C3=C(CCCC3)CC3CCCCC31N=2 (configuration not stated),100% (inactive),-74.8% (inactive),92.3% (inactive),-5% (inactive),5.12% (inactive),46.9% (inactive),-2.62% (inactive),98.3% (inactive),0.37 (inactive),-58% (inactive),-16.3% (inactive)
CC(=O)O[C@]1(C(C)=O)CC[C@H]2[C@@H]3C[C@H](C)C4=CC(=O)CC[C@]4(C)[C@H]3CC[C@@]21C,97.1% (inactive),-3.57% (inactive),,-1% (inactive),3.07% (inactive),-9.79% (inactive),-0.42% (inactive),100% (inactive),0.08 (inactive),20% (inactive),10% (inactive)
CNCCC(Oc1ccc(C(F)(F)F)cc1)c1ccccc1 (configuration not stated),97.4% (inactive),6.46% (inactive),85.8% (inactive),0% (inactive),16.8% (inactive),13.5% (inactive),1.16% (inactive),94.1% (inactive),,6% (inactive),-1.64% (inactive)
COc1ccc(C(=O)NCC2OCCc3ccccc32)cc1 (configuration not stated),91.3% (inactive),-2.27% (inactive),92.6% (inactive),1% (inactive),-2.23% (inactive),7.24% (inactive),-0.15% (inactive),103% (inactive),-0.28 (inactive),4% (inactive),2.46% (inactive)
CC(=O)c1ccc(CCCCCCCCCC(=O)O)s1,95.2% (inactive),13.2% (inactive),117% (inactive),-5% (inactive),23.9% (inactive),26.2% (inactive),-3% (inactive),99.3% (inactive),0.01 (inactive),-2% (inactive),66.4% (active)
